This passage reports inhibition results from PubChem BioAssay AID1619 (SRMLSC, 2009).

SMILES strings stand for the structures. Among all 220,000 compounds or so, about 830 (0.38%) were called active.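 Rule for the calls: active = compound inhibiting the enzyme by more than half at any dose during confirmatory dose-response retesting; inconclusive = strong single-dose inhibitors picked by rank but not retested; inactive = the rest.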 These entries were drawn from the full list. Potency and affinity values are given separately. Residues, ends and D or L forms follow the SMILES beside them. *: point of attachment. Boc = CC(C)(C)OC(=O)*

What is called inhibition is the relative decrease from the control value, in per cent.

In the assay the target is Leucine aminopeptidase (Plasmodium falciparum (isolate 3D7)) (UniProt Q8IL11). The assay is described as follows: P. falciparum M17LAP inhibitors, primary screen, biochemical, fluorogenic H-Leu-NHMec substrate, 1536-well (AID 1619).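 Note: plate controls were full reaction with DMSO carrier for no effect and no enzyme background for full effect.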 Particulars: recombinant M17LAP, H-Leu-NHMec fluorogenic kinetic assay; at 30 µM; stronger effect = higher value.
Leucine aminopeptidase (Plasmodium falciparum (isolate 3D7)), sequence (Q8IL11 whole entry, looked up): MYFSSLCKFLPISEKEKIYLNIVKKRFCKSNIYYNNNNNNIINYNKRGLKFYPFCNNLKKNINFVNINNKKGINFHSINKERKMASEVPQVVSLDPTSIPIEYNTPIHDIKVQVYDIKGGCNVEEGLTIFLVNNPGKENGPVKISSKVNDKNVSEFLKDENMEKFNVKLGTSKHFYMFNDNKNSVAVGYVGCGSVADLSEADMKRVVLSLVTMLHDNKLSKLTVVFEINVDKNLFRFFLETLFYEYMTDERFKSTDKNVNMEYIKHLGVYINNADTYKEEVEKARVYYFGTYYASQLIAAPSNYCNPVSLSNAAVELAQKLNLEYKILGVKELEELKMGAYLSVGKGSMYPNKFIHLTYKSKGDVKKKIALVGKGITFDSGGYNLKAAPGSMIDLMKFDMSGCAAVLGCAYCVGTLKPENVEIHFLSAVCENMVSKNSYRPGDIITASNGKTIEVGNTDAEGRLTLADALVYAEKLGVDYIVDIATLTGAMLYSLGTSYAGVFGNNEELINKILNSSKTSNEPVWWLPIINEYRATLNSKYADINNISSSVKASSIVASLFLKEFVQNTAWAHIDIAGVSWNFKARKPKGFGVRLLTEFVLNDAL
On to `Cn1c(=O)c2c(SCC(=O)N3CCOCC3)nc(C3CCCCC3)nc2n(C)c1=O`, for which the inhibition was -15.2% (inactive).

Take `O=C(Cc1csc(NC(=O)c2ccccc2)n1)NO`: the inhibition was 28.3% (inactive). Then `O=C(Cc1ccc(-c2ccccc2)cc1)NCc1ccccc1`, with -2.44% (inactive); and `CS(=O)(=O)N(CC(=O)N1CCOCC1)Cc1ccc(Cl)cc1`, with -4.28% (inactive); and `CCC(=O)c1ccc(-c2ccccc2)cc1`, with -6.48% (inactive). `CN(C)CC(=O)c1ccc(-c2ccccc2)cc1`: the inhibition is 68.2% (inactive).

As for `CC(C)(C)OC(=O)N1CCCC1C(=O)NC(Cc1ccccc1)C(=O)O` (stereo not drawn) (Boc-Pro-Phe-OH; configuration not given here), the inhibition is 9.76% (inactive). Then `CC(C)C(NC(=O)OC(C)(C)C)C(=O)N1CCCC1C(=O)NC(Cc1ccccc1)C(N)=O` (stereo not drawn) (Boc-Val-Pro-Phe-NH2; configuration not given here), with 17.4% (inactive); and `Cc1nn(-c2ccc(F)cc2)c(Cl)c1/C=C/C(=O)OCC(=O)Nc1ccc(F)cc1F`, with 0.75% (inactive); and `O=C(c1ccccc1)c1ncc(C(F)(F)F)cc1Cl`, with -12.8% (inactive). `CCCCn1c(SCC(=O)c2ccc(O)c(O)c2)nc2ccsc2c1=O`: the inhibition was 19.5% (inactive). For the compound `O=C(O)CCCCCn1c(SCC(=O)N2CCCC2)nc2ccsc2c1=O`, the inhibition is 14.5% (inactive). Consider `CNc1nc(Oc2ccc(C(=O)OC)cc2)nc(SC)n1`, for which the inhibition was -13.4% (inactive). As to `Cn1cc(Cl)c(-c2n[nH]c(=S)n2-c2ccccc2)n1`, the inhibition was 8.04% (inactive). Consider `CCOC(=O)c1c(NC(=O)CSc2nc3ccccc3c(=O)n2-c2ccccc2)sc(C(C)=O)c1C`, for which the inhibition is -1.44% (inactive). For the compound `Cc1ccc(O)c(C(=O)c2cnn(C(=O)Cc3csc(C)n3)c2)c1`, the inhibition was -1.8% (inactive). The same measure for `O=C(c1cnn(C(=O)COc2ccccc2F)c1)c1cc(F)ccc1O`: 1.06% (inactive); for `O=C(Cn1cnc2ccccc2c1=O)c1ccc(Cl)cc1`: 1.39% (inactive). For the compound `COc1ccc(N(C(=O)C(C)C)S(=O)(=O)c2ccc(Cl)cc2)cc1`, the inhibition is -1.25% (inactive). Then `CCOc1ccc(Nc2nc(Cc3nnc(SCC(=O)c4ccc(C)cc4)o3)cs2)cc1`, with 27.5% (inactive); and `CCOc1ccc(Nc2nc(Cc3nnc(SCC(N)=O)o3)cs2)cc1`, with 27.7% (inactive). On to `CCn1c(CNc2nc(-c3ccccc3)cs2)nnc1SCC(=O)NCc1ccco1`, for which the inhibition was -5.1% (inactive). `CCn1c(COc2ccc(C)cc2)nnc1SCC(=O)NCc1ccco1`: the inhibition was 6.34% (inactive).

Regarding `CC(=O)/C(=N\Nc1cccc(Cl)c1)Sc1nnc(-c2ccccc2)n1-c1ccccc1`, the inhibition was -10.1% (inactive).

Regarding `CCC(Oc1ccccc1)C(=O)NC1C(=O)N2C1SC(C)(C)C2C(=O)O` (configuration not stated), the inhibition was 19.9% (inactive). Regarding `Cn1c(=O)c2c(nc(N3CCCCC3)n2CCNC2=NCCC2)n(C)c1=O`, the inhibition was 11.7% (inactive).

For `O=C(Nc1ccccc1)Nc1scc2c1c(=O)oc1ccccc12`, the inhibition was -3.24% (inactive). Then `COc1ccc(C(=O)N2CCc3cc(OC)c(OC)cc3C2c2cccc([N+](=O)[O-])c2)cc1OC` (configuration not stated), with -0.93% (inactive).

Consider `Cc1ccc(C2C(C#N)=C3N=C(N)c4ccccc4N3C3=C2C(=O)CCC3)cc1` (configuration not stated), for which the inhibition is -9.17% (inactive). For the compound `c1ccc2c(-c3nn[nH]n3)cccc2c1`, the inhibition was -2.27% (inactive). Regarding `Cn1c(-c2cccc3ccccc23)n[nH]c1=S`, the inhibition is -3.33% (inactive). With `O=C(Oc1ccc(Br)cc1C(=S)N1CCCC1)c1ccccc1F`, the inhibition is -3.73% (inactive). Then `CN=C1SC(CC(=O)Nc2ccc(N3CCOCC3)cc2)C(=O)N1C` (configuration not stated), with -4.74% (inactive). With `CSCCC(NC(=O)c1ccc(C)o1)C(=O)O` (configuration not stated), the inhibition is -6.5% (inactive). For the compound `CSCCC(NC(=O)c1cc(C)oc1C)C(=O)O` (configuration not stated), the inhibition is 5.74% (inactive). The same measure for `COC(=O)c1cccc(NC(=O)c2onc3c2CCCC3)c1`: 10.6% (inactive); for `Cc1cc(C(F)(F)F)nn1CC(=O)NNC(=S)Nc1ccc(Cl)cc1`: 19.4% (inactive).

Take `Cc1cc(C(=O)N/N=C/C=C/c2cccc([N+](=O)[O-])c2)n[nH]1`: the inhibition was 26.9% (inactive). With `CC(C)=N/N=C(/c1ccc([N+](=O)[O-])cc1)C12CN3CN(CN(C3)C1)C2`, the inhibition is 5.26% (inactive). `CCOC(=O)c1c(NC(=O)C2C3CCC(O3)C2C(=O)O)sc2c1CCC(CC)C2` (configuration not stated): the inhibition is 7.12% (inactive). For the compound `CCOC(=O)c1c(NC(=O)C2C3C=CC(C3)C2C(=O)O)sc2c1CC(C)(C)OC2` (configuration not stated), the inhibition is 31.8% (inactive). The same measure for `CCOC(=O)c1c(N2C(=O)C3C4C=CC(C4)C3C2=O)sc2c1CCC(C)C2` (configuration not stated): 2.96% (inactive); for `CCOC(=O)c1c(NC(=O)c2ccc(N3C(=O)C4C5C=CC(C5)C4C3=O)cc2)sc2c1CCCC2` (configuration not stated): -6.59% (inactive).

`CCOC(=O)c1c(NS(C)(=O)=O)sc2c1CCC(C)C2` (configuration not stated): the inhibition is 8.14% (inactive). For the compound `CCOC(=O)c1c(NC(=O)C2C3C=CC(C3)C2C(=O)O)sc2c1CCCC2` (configuration not stated), the inhibition is 42% (inactive).

For the compound `CCOC(=O)c1c(N)sc2c1CCC(CC)C2` (configuration not stated), the inhibition is -12.2% (inactive). Then `CCOC(=O)c1c(NC(=S)Nc2ccccc2)sc2c1CCCCC2`, with 3.6% (inactive); and `Cc1ccc(-n2c(SCC(=O)Nc3cc(C)on3)nc3c([nH]c4ccccc43)c2=O)cc1`, with 4.1% (inactive). Then `Cc1cc(C)n(CC(=O)c2cccc([N+](=O)[O-])c2)n1`, with 7.13% (inactive); and `CNC(=O)c1nc(C)c(C2(C)CC(c3cccc([N+](=O)[O-])c3)=NO2)s1` (configuration not stated), with 11.9% (inactive). Turning to `Cn1c(=O)n(C/C=C/c2ccccc2)c(=O)c2c1nc1n2CCCN1c1ccc(F)cc1`, the inhibition was -5.1% (inactive). The same measure for `O=C(C1=C[C@@H](c2ccc(Br)cc2)C[C@@H](OCCCCO)O1)N1CCN(Cc2ccccc2)CC1`: -0.63% (inactive); for `Cc1nn(C)cc1S(=O)(=O)N1CCN(Cc2ccc(F)cc2Cl)CC1`: 3.03% (inactive). With `CN1CCC(=NNC(=O)CN(c2cccc(Br)c2)S(C)(=O)=O)CC1`, the inhibition was 12.4% (inactive). The same measure for `CCOc1ccc(C(=O)NCc2ccccc2)cc1Br`: 5.79% (inactive). For the compound `CCOCCOC(=O)C1=C(C)N(C)C(=O)NC1c1cc(Cl)c(O)c(OC)c1` (configuration not stated), the inhibition was 2.91% (inactive). As to `NS(=O)(=O)c1ccc(NCC2COc3ccccc3O2)c([N+](=O)[O-])c1` (configuration not stated), the inhibition is 0.14% (inactive).
